This is a sample that favours compounds with a hit; in the whole collection about 4.1% have one here.
hcDAF12 agonist – activators of H. contortus DAF-12 nuclear receptor; activation, % at 6.8 µM; AID 652067; hit rate 1.4% among 370,000; HEK293 hcDAF-12 lit1-tk-luc reporter, luminescence; 0% DMSO, 100% Δ7-dafachronic acid;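 active means activation above the mean of all tested compounds plus 3 SD, cut at about 5.5% in these data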;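 further: 100% = response to 3 µM Δ7-dafachronic acid high control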
ssDAF-12 act – activates DAF-12 receptor from parasite S. stercoralis. HEK293 ssDAF-12/GRIP1 lit1-tk-luc reporter, luminescence; % of 3 µM dafachronic acid response. activation, % at 6.8 µM. hit rate 1% among 370,000;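 active means activation above the mean over all tested compounds plus 3 SD, cut at about 0.9% in these data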;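 further: 0% = DMSO-only wells and 100% = 3 µM delta7-dafachronic acid wells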
PolyA inhibitor – yeast polyadenylation inhibition | S. cerevisiae SKY197-pL101 polyadenylation reporter, beta-gal luminescence; efflux-impaired pdr1/pdr3 knockout yeast; score 100 = 6 SD above DMSO | activity score, % at 12 µM | hit rate 0.02% among 300,000;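 active means lowest replicate activity score at least 50, where 100 means six control SD above control mean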;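 further: yeast exposed to compound for 9 h at 30 °C; higher score means more reporter readthrough which indicates perturbed polyadenylation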
DAX1 inh-1 – DAX1 (NR0B1) inhibition, primary screen | hit rate 1.1% among 370,000 | HEK293T StAR-luciferase reporter, SF-1/DAX-1 repression relief | inhibition, % at 6.8 µM;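 active means inhibition above the mean over all tested compounds plus 3 SD, cut at about 3.6% in these data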;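 further: 0% = DAX-1 cells with DMSO and 100% = cells lacking DAX-1 with DMSO; higher inhibition means more luminescence from relief of DAX-1 repression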
hgDAF-12 ag – agonists of H. glycines DAF-12 nuclear receptor; activation, % at 6.8 µM; HEK293 GAL4-hgDAF12 UAS-luciferase reporter, agonist luminescence; normalized to butyrate control; AID 687014; hit rate 1.8% among 370,000;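 active means activation above a cutoff set at the mean of all screened compounds plus 3 SD, cut at about 10% in these data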;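 further: 0% = DMSO wells and 100% = sodium butyrate wells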
DAX1 inh-2 – inhibits human nuclear receptor DAX1; P51843; HEK293 Gal4-DAX1 luciferase reporter, luminescence; inhibition, % at 6.75 µM; hit rate 0.99% among 340,000;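 active means inhibition above the mean over all tested compounds plus 3 SD, cut at about 4.2% in these data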;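 further: 0% = DAX1-transfected cells with DMSO and 100% = empty-vector control cells with DMSO; inhibition shows as a rise in luminescence from relieved DAX1 repression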
Target sequence (P51843 207-470 limits assumed): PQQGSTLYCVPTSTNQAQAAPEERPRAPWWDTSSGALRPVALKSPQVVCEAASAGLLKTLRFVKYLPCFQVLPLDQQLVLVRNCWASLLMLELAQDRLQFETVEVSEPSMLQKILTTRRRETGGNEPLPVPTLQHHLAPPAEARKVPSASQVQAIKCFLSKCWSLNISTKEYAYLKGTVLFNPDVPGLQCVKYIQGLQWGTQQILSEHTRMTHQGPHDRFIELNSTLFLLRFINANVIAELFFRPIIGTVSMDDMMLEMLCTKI
An asterisk follows results filed as active; u = inconclusive; x = no result given.

SMILES | hcDAF12 agonist | ssDAF-12 act | PolyA inhibitor | DAX1 inh-1 | hgDAF-12 ag | DAX1 inh-2
COc1ccc2c(c1)CN1CN(CC(C)C)S(=O)(=O)CC21 (stereo not given) | 0 | -1 | x | -1 | 0 | x
CCC(C(=O)NCCCN1CCN(C)CC1)n1nc(C)c2sc3ccccc3c2c1=O (stereo not given) | 0 | -1 | -7 | 0 | 0 | 0
C[C@@H]1ON(C)[C@H]2C[C@H]3c4cc(-c5ccc(F)cc5)ccc4CCN3C[C@@H]12 | -1 | 0.9* | x | -1 | 2 | x
CSc1ccccc1OCc1cc(C(=O)NC2CCOC2)no1 (stereo not given) | 1 | -1 | -16 | 0 | 2 | 0
CN1OC[C@@H]2CN[C@H](c3ccc(N4CCCCC4)cc3)C[C@@H]21 | -2 | -1 | x | -1 | -4 | x
Cc1ccccc1NC(=O)CSc1nc2ccccc2o1 | -1 | -1 | -22 | 0 | 11* | 0
O=C(O)c1ccc(N/C(=N\S(=O)(=O)c2ccc(Cl)cc2)c2ccccc2)cc1 | 1 | -1 | 1 | 0 | -4 | 0
O=C(NNc1ncnc2ccccc12)c1cccc(Cl)c1 | 3 | 1 | -7 | 1 | 11* | 5.8*
Cc1ccsc1/C=N/NC(=O)c1c[nH]c2ccccc12 | 2 | 1 | 3 | 0 | 11* | 0
c1ccc2c(c1)COc1c3ncccc3nn1-2 | 2 | 0 | x | 2 | 13* | 1
CCSc1ccc(/C(N)=N/OC(=O)c2cccs2)cn1 | 2 | 0 | -7 | 3.9* | 6 | 2
O=C(O)c1ccccc1NC(=O)C(Cc1ccccc1)N1C(=O)c2ccccc2C1=O (stereo not given) | 2 | -2 | -18 | 0 | 0 | 0
O=C(Nc1ccc(F)c([N+](=O)[O-])c1)c1ccc2c(c1)OCCO2 | 0 | -1 | -3 | 0 | 7 | -1
Cc1c(Cl)cccc1N1C(=O)CC(NNC(=O)c2cccs2)C1=O (stereo not given) | 4 | 0 | 8 | 1 | 10* | 0
O=[N+]([O-])c1ccc2nc(-c3ccccc3)n(OCc3ccc(Cl)cc3)c2c1 | 2 | -1 | -17 | 2 | 7 | 2
Nc1ccc(Br)c2c1C(=O)c1ccccc1C2=O | x | x | -31 | x | x | x
COc1cccc(NC(=S)N(CCCN2CCCC2)Cc2cccn2Cc2ccc(Cl)cc2)c1 | x | x | -5 | x | x | 4.4*
C[C@@H]1ON(C)[C@H]2C[C@H]3c4[nH]c5c(-c6cc(Cl)cc(Cl)c6)cccc5c4CCN3C(=O)[C@@H]12 | 0 | -1 | x | 2 | 2 | x
Cc1oc(-c2ccc(Cl)cc2)cc1C(=O)O | 1 | 0 | -34 | 1 | 3 | 5.5*
Nc1nc(SCn2nnc3ccccc3c2=O)n[nH]1 | 1 | -2 | 1 | 1 | -1 | 6.8*
O=S1(=O)CC2c3ccc(F)cc3CN2CN1C1CCCC1 (stereo not given) | 1 | 1.0* | x | 0 | -1 | x
Cc1ccccc1-n1ncc2c1CC(C)(C)CC2NC(=O)CCC1=NNC(=O)CC1 (stereo not given) | 0 | -1 | 15 | 0 | 0 | 1
O=c1cc(-c2ccc(O)cc2)oc2ccc3ccccc3c12 | -3 | -2 | x | -4 | -12 | -4
O=[N+]([O-])c1cccnc1Oc1ccc(OCc2ccccc2)cc1 | -1 | 0 | 29 | 1 | 6 | 2
CC(=O)c1ccc(NC(=O)[C@@]2(CC(=O)O)CC(/C=C/c3ccccc3)=NO2)cc1 | 0 | -1 | -29 | 0 | -1 | 0
SMILES | hcDAF12 agonist | ssDAF-12 act | PolyA inhibitor | DAX1 inh-1 | hgDAF-12 ag | DAX1 inh-2
O=C(CNC(=O)c1ccc(F)cc1)c1ccc(Cl)cc1 | 3 | 0 | -1 | 1 | 11* | 1
C[C@@H](CO)NC(=O)c1ccc2c3n(nc2c1)-c1ccccc1CO3 | 5 | 1 | 1 | 3 | 10 | -2
CSCCC(NC(=O)c1ccc(Cl)cc1)C(=O)OCC(C)=O (stereo not given) | 1 | -2 | 15 | 1 | 0 | 5.6*
C(=C/c1nccc2c1[nH]c1ccccc12)/c1ccc2c(c1)OCO2 | 2 | -1 | -39 | 1 | 13* | -1
Cc1ccc(S(=O)(=O)Cc2ccc(C(=O)N3CCC(C(N)=O)CC3)o2)cc1 | 2 | -1 | 5 | -1 | 0 | 0
Cc1ccc2cc(COC(=O)c3cccc([N+](=O)[O-])c3)c(=O)[nH]c2c1 | 1 | 0 | -9 | 1 | -1 | 4.5*
CSc1cccc(NC(=O)CNC(=O)C2CCCCC2)c1 | -1 | -1 | 0 | 1 | 2 | 0
C=CCOc1ccc(/C=C2\SC(=S)N(N3CCOCC3)C2=O)cc1 | 5.7* | 0 | 8 | 2 | 10 | 1
CC(C)(C)NC(=O)CON=C1c2ccccc2-c2ccccc21 | -5 | -2 | 9 | 0 | 0 | -2
Cc1ccc(CNC(=O)CSc2ccsc2[N+](=O)[O-])cc1 | 6.5* | -1 | -2 | 1 | 11* | 1
COC(=O)c1cc(-c2ccc(Cl)s2)c(=O)n2c1CCC2 | 6.5* | -1 | x | 1 | 2 | x
Cc1ccc(C2(C(F)(F)F)N=C3Sc4cc(C)ccc4N3C(=O)N2)cc1 (stereo not given) | 0 | -1 | u | 0 | 2 | x
CC(N=Cc1c(O)c2ccccc2oc1=O)C(=O)O (stereo not given) | 0 | -1 | -7 | 0 | 11* | 0
COc1ccc(CC(=O)NC2CCSc3ccccc32)c(OC)c1 (stereo not given) | -4 | -1 | -4 | 0 | -1 | 7.7*
Nc1[nH]c(C(=O)c2ccccc2)c(-c2ccccn2)c1C(=O)c1c[nH]c2ccccc12 | 0 | 1.3* | x | 0 | 2 | x
CCn1c(=O)cc(N2CCN(c3cccc(C(F)(F)F)c3)CC2)[nH]c1=O | -1 | -1 | x | x | 9 | x
CCc1noc(C)c1C(=O)NNC(=O)c1nn(CC)c(=O)c2ccccc12 | 0 | -1 | 5 | -1 | 1 | 5.2*
Cc1ccc(C(=O)NC2CCN(S(=O)(=O)c3ccccc3F)CC2)cc1 | -1 | -2 | 2 | -1 | 0 | -1
Cc1cc(NC(=O)COc2ccccc2C(N)=O)no1 | 1 | 0 | x | 3 | 7 | 4.8*
COC(=O)[C@H]1Cc2c([nH]c3ccccc23)[C@H](c2ccccc2)N1 | 6.4* | 0 | -18 | 0 | 0 | 1
C/C(=N/NC(=O)c1ccco1)c1cccc(NC(=O)c2ccc(C)s2)c1 | 5 | 0 | -5 | 2 | 12* | 2
O=[N+]([O-])c1ccccc1S(=O)(=O)Nc1cccc(-c2ccc(N3CCCC3)nn2)c1 | 1 | -1 | 8 | 2 | 3 | 0
Cn1c(-c2ccccc2)cccc1=O | 1 | 1.3* | 1 | 0 | 1 | 1
CC1CCC/C(=N/Nc2nc3ccccc3s2)C1 (stereo not given) | 6.4* | 0 | -15 | 3 | 0 | 5.3*
CN(CCOC(=O)c1cc2ccccc2o1)C1CN(Cc2cn(Cc3ccc([N+](=O)[O-])cc3)nn2)S(=O)(=O)C1 (stereo not given) | 1 | -1 | x | 0 | 3 | x

From PubChem
